Records with an inconclusive call do not appear. The source made the active and inactive calls. Calls come from the whole dose curve; as a rule, active = well fitted curve in the direction sought with a large enough effect in the repeat runs; inconclusive = weak or mixed curves; inactive = no such curve, though single readings can be large; an effect the other way counts as inactive or inconclusive.
Target: Cytochrome P450 2C19 (Homo sapiens) (UniProt P33261)
Assay: Cytochrome P450 Family 2 Subfamily C Member 19 (CYP2C19) small molecule antagonists: luciferase reporter qHTS assay (AID 1671197); note: nearly all actives have a fitted effect of over 65% in size
Conditions: P450-Glo CYP2C19 enzyme, luciferin luminescence, 1 h; series mostly up to 52.9 µM; activity change, negative = inhibition: at the top concentration
Procedure, shortened: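 First, compounds are pinned into enzyme-substrate mix and held 10 min at room temperature. Second, NADPH regeneration solution is added and plates incubate 1 h at 37C. Third, detection reagent is added and luminescence read after 20 min.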
% is set by controls: 0 for no effect and ±100 for the full control effect; potency is the fitted concentration of half-maximal effect.

Chain of Cytochrome P450 2C19 (Homo sapiens) (P33261 whole entry, looked up): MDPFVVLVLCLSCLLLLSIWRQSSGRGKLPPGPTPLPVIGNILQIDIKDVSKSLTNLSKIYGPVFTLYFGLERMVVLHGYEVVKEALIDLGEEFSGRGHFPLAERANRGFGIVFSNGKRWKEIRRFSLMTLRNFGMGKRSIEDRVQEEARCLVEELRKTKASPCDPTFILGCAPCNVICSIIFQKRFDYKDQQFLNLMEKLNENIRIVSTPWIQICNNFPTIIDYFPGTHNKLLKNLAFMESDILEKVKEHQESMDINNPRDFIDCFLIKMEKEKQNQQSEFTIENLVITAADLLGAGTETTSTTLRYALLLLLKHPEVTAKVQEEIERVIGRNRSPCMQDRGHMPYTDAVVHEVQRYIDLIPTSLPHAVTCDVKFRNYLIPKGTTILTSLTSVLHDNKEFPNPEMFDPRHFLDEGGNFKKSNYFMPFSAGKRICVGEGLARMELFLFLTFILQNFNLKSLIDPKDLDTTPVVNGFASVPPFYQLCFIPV

| Compound | activity change, negative = inhibition | Potency |
| --- | --- | --- |
| COc1ccccc1Oc1c(NS(=O)(=O)c2ccc(C(C)(C)C)cc2)nc(-c2ncccn2)nc1OCCO | 42.7% (inactive) | – |
| CCC(C)(C)OC | -10.3% [at 115 µM] (inactive) | – |
| Oc1cccc(O)c1O | – | 70.4 µM (active) |
| Cc1cc(O)c(C)c(C)c1O | 0.552% (inactive) | – |
| CCOc1cccc(-n2cc(C(=O)N3CCN(c4cc(C(=O)O)c5ccccc5c4)CC3)nc2-c2ccc(C)cc2)c1 | – | 53.8 µM (active) |
| OC[C@H]1O[C@@H](n2cnc3c(=S)nc[nH]c32)[C@H](O)[C@@H]1O | – | 7.76 µM (active) |
| Nc1nc2ccc([N+](=O)[O-])cc2s1 | – | 35.6 µM (active) |
| CCCCCCCCCI | -25.1% [at 115 µM] (inactive) | – |
| CCC(=O)C1CC(C(C)C)CC=C1C (centres undefined) | – | 35.6 µM (active) |
| c1csc(SSc2cccs2)c1 | – | 5.03 µM (active) |

Target: Cytochrome P450 2C9 (Homo sapiens) (UniProt P11712)
Assay: Cytochrome P450 Family 2 Subfamily C Member 9 (CYP2C9) small molecule antagonists: luciferase reporter qHTS assay (AID 1671198); note: nearly all actives have a fitted effect of over 50% in size
Conditions: P450-Glo CYP2C9 enzyme assay, luciferin luminescence; series mostly up to 115 µM; activity change, negative = inhibition: at the top concentration
Procedure, shortened: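 CYP2C9 activity was measured with a P450-Glo proluciferin substrate. Enzyme–substrate mix was held with compound for 10 min at room temperature, then NADPH regeneration solution was added for 1 h at 37C. Luciferin product was read as luminescence.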

Chain of Cytochrome P450 2C9 (Homo sapiens) (P11712 whole entry, looked up): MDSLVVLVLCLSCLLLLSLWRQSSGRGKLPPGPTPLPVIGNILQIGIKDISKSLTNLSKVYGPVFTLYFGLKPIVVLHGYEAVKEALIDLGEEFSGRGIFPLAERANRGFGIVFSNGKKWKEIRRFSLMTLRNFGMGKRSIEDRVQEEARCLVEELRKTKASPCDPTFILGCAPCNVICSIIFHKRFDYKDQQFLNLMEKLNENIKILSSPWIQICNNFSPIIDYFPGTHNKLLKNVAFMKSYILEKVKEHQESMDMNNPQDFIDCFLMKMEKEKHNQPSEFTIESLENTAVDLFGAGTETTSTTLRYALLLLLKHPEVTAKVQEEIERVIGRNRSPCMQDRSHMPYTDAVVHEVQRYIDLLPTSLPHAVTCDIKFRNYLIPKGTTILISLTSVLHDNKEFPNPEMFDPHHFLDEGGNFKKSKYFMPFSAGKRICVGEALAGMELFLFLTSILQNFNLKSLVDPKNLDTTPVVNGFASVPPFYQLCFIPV

| Compound | Potency | activity change, negative = inhibition |
| --- | --- | --- |
| O=C1Cc2ccccc2N1c1c(Cl)cccc1Cl | 35.6 µM (active) | – |
| O=C(O)CCCCCCCCCCCBr | – | -4.61% (inactive) |
| C=CC(=O)OCC1CC2CC1C1CCC(COC(=O)C=C)C21 (centres undefined) | 17.8 µM (active) | – |
| CCC(C)(C)OC | – | -9.76% (inactive) |
| CCOc1ccc(Cc2nccc3cc(OCC)c(OCC)cc23)cc1OCC | 4.9 µM (active) | – |
| CN1C(=O)N(c2ccccc2Br)Cc2cnc(Nc3ccc4c(c3)OCC(CO)O4)nc21 (centres undefined) | 11.2 µM (active) | – |
| Clc1cc(Cl)nc(Cl)n1 | – | -19.3% (inactive) |
| CCOc1cccc(-n2cc(C(=O)N3CCN(c4cc(C(=O)O)c5ccccc5c4)CC3)nc2-c2ccc(C)cc2)c1 | 67.7 µM (active) | – |
| CN1C(=O)c2ccccc2C1=O | 10 µM (active) | – |
| OC[C@H]1O[C@@H](n2cnc3c(=S)nc[nH]c32)[C@H](O)[C@@H]1O | 13.8 µM (active) | – |
| CCCCCC[C@@H](O)C/C=C\CCCCCCCC(=O)OCC(O)CO (some centres undefined) | 11.2 µM (active) | – |
| CC(C)(O)c1ccc(CNC(=O)c2cccnc2Oc2ccc3nonc3c2)cc1 | 25.2 µM (active) | – |
| CC1(C)O[C@@H]2C[C@H]3[C@@H]4C[C@H](F)C5=CC(=O)C=C[C@]5(C)[C@H]4[C@@H](O)C[C@]3(C)[C@]2(C(=O)CO)O1 | – | -14.2% [at 53 µM] (inactive) |
| OC1(c2ccccc2)CCNCC1 | – | -8.87% [at 53 µM] (inactive) |
| O=C1c2ccccc2C(=O)c2c(O)c(O)cc(O)c21 | 63.3 µM (active) | – |
| CC1CC(OC(=O)C(O)c2ccccc2)CC(C)(C)N1C (centres undefined) | – | 3.2% [at 53 µM] (inactive) |
| CC(=O)OCCN(CCOC(C)=O)c1ccc(N=Nc2ccc([N+](=O)[O-])cc2C#N)cc1 | 15.9 µM (active) | – |
| Cc1[nH]cnc1CN1CCc2c(c3ccccc3n2C)C1=O | 2.19 µM (active) | – |
| CCCCCCNC(=O)n1cc(F)c(=O)[nH]c1=O | 15.5 µM (active) | – |
| c1csc(SSc2cccs2)c1 | 5.03 µM (active) | – |
| C1C[C@@H]2[C@H]3CC[C@H](C3)[C@@H]2C1 | – | -15.2% (inactive) |

Target: Cytochrome P450 1A2 (Homo sapiens) (UniProt P05177)
Assay: Cytochrome P450 Family 1 Subfamily A Member 2 (CYP1A2) small molecule antagonists: luciferase reporter qHTS assay (AID 1671199); note: nearly all actives have a fitted effect of over 50% in size
Conditions: P450-Glo CYP1A2 enzyme, luciferin luminescence, 1 h; series mostly up to 53 µM; activity change, negative = inhibition: at the top concentration
Procedure, shortened: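 Compounds were incubated with CYP1A2 and a luminogenic proluciferin substrate for 10 min at room temperature before the reaction was started with NADPH regeneration solution. After 1 h, detection reagent was added and light output, proportional to CYP activity, was recorded.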

Chain of Cytochrome P450 1A2 (Homo sapiens) (P05177 whole entry, looked up): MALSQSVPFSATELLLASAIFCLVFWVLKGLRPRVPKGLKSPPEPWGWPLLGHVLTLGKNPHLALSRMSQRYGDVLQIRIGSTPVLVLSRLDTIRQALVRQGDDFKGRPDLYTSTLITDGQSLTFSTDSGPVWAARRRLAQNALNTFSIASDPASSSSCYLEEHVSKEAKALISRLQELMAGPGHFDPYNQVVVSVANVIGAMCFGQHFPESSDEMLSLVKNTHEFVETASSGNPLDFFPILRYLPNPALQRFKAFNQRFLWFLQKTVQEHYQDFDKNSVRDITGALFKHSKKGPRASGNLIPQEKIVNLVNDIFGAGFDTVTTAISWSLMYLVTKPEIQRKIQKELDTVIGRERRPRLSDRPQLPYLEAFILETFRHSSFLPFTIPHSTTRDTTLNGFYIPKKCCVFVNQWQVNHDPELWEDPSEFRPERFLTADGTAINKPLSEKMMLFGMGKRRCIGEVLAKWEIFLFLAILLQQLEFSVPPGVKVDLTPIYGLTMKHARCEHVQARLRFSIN

| Compound | activity change, negative = inhibition | Potency |
| --- | --- | --- |
| O=C1Cc2ccccc2N1c1c(Cl)cccc1Cl | -21% [at 115 µM] (inactive) | – |
| CN1C[C@H](C(=O)N[C@]2(C)O[C@@]3(O)[C@@H]4CCCN4C(=O)[C@H](Cc4ccccc4)N3C2=O)C[C@@H]2c3cccc4[nH]cc(c34)C[C@H]21 | 16.8% (inactive) | – |
| O=C(O)CCCCCCCCCCCBr | -4.12% [at 115 µM] (inactive) | – |
| C=CC(=O)OCC1CC2CC1C1CCC(COC(=O)C=C)C21 (centres undefined) | – | 35.6 µM (active) |
| COc1ccccc1Oc1c(NS(=O)(=O)c2ccc(C(C)(C)C)cc2)nc(-c2ncccn2)nc1OCCO | 1.99% (inactive) | – |
| CCOc1ccc(Cc2nccc3cc(OCC)c(OCC)cc23)cc1OCC | -12% (inactive) | – |
| CN1C(=O)N(c2ccccc2Br)Cc2cnc(Nc3ccc4c(c3)OCC(CO)O4)nc21 (centres undefined) | – | 28.3 µM (active) |
| Clc1cc(Cl)nc(Cl)n1 | – | 36 µM (active) |
| Cc1cc(O)c(C)c(C)c1O | – | 15.5 µM (active) |
| CC/C=C1/OC(=O)c2ccccc21 | – | 5.51 µM (active) |
| CCOc1cccc(-n2cc(C(=O)N3CCN(c4cc(C(=O)O)c5ccccc5c4)CC3)nc2-c2ccc(C)cc2)c1 | -17.9% [at 115 µM] (inactive) | – |
| CN1C(=O)c2ccccc2C1=O | – | 24.5 µM (active) |
| CCCCCC[C@@H](O)C/C=C\CCCCCCCC(=O)OCC(O)CO (some centres undefined) | -25.6% [at 115 µM] (inactive) | – |
| Nc1nc2ccc([N+](=O)[O-])cc2s1 | – | 9.74 µM (active) |
| CC1(C)O[C@@H]2C[C@H]3[C@@H]4C[C@H](F)C5=CC(=O)C=C[C@]5(C)[C@H]4[C@@H](O)C[C@]3(C)[C@]2(C(=O)CO)O1 | 6.91% (inactive) | – |
| OC1(c2ccccc2)CCNCC1 | -12.1% (inactive) | – |
| CCCCCCCCCI | -12.7% [at 115 µM] (inactive) | – |
| O=C1c2ccccc2C(=O)c2c(O)c(O)cc(O)c21 | – | 35.6 µM (active) |
| CCC(=O)C1CC(C(C)C)CC=C1C (centres undefined) | – | 63.3 µM (active) |
| CC1CC(OC(=O)C(O)c2ccccc2)CC(C)(C)N1C (centres undefined) | 15.2% (inactive) | – |
| Cc1[nH]cnc1CN1CCc2c(c3ccccc3n2C)C1=O | – | 0.812 µM (active) |
| CCCCCCNC(=O)n1cc(F)c(=O)[nH]c1=O | -25.8% (inactive) | – |
| c1csc(SSc2cccs2)c1 | – | 31.7 µM (active) |

Target: Voltage-gated inwardly rectifying potassium channel KCNH2 (Homo sapiens) (UniProt Q12809)
Assay: Human Ether-a-go-go-Related Gene (hERG) channel small molecule antagonists: fluorescence cell-based qHTS assay (AID 1671200); note: nearly all actives have a fitted effect of over 50% in size;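 for activity change, negative = inhibition: hERG-expressing U2OS cells given a thallium stimulus after FluxOR II dye loading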
Conditions: hERG-U2OS cells, FluxOR thallium flux fluorescence; series mostly up to 76.8 µM; activity change, negative = inhibition: at the top concentration
Procedure, shortened: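 Fluorescence at 540 nm emission (480 nm excitation) was recorded kinetically for 2 min at 1-second intervals once the thallium-containing stimulus reached cells previously loaded with FluxOR II dye.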

Chain of Voltage-gated inwardly rectifying potassium channel KCNH2 (Homo sapiens) (Q12809 whole entry, looked up): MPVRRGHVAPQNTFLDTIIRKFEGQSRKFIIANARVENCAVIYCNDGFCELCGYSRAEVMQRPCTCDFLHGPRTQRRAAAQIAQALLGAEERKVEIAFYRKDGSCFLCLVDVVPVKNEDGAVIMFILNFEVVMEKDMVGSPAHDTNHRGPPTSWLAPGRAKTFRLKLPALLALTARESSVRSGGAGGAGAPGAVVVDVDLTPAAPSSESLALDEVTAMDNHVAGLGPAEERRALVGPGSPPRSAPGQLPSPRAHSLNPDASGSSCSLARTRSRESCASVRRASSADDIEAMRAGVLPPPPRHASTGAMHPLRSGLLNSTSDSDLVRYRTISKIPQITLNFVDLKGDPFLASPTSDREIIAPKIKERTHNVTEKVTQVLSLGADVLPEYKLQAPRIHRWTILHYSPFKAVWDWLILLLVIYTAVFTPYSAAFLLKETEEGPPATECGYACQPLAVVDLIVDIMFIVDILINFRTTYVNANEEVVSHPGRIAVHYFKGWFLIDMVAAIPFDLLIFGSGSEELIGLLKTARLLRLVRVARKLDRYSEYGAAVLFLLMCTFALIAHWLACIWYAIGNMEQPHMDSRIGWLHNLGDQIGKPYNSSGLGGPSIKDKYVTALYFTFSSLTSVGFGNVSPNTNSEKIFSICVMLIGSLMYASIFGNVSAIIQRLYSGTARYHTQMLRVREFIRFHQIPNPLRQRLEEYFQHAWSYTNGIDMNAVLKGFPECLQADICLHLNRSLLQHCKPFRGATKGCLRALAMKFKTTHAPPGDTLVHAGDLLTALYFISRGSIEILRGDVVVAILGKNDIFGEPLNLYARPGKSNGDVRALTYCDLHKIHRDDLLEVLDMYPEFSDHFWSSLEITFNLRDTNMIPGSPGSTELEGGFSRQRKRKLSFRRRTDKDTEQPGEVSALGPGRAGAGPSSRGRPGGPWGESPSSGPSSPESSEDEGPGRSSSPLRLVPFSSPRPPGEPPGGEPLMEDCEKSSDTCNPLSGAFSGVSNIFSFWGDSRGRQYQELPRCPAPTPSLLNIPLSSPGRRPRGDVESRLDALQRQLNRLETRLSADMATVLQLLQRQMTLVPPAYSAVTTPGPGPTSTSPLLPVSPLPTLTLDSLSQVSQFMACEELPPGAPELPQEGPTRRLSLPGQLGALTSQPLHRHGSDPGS

| Compound | Potency | activity change, negative = inhibition |
| --- | --- | --- |
| O=C1Cc2ccccc2N1c1c(Cl)cccc1Cl | 19.5 µM (active) | – |
| O=C(O)CCCCCCCCCCCBr | – | 13.1% (inactive) |
| CCOC(=O)OC(C)OC(=O)[C@@H]1N2C(=O)[C@@H](NC(=O)[C@H](N)c3ccccc3)[C@H]2SC1(C)C (some centres undefined) | – | 2.08% [at 35.3 µM] (inactive) |
| COc1ccccc1Oc1c(NS(=O)(=O)c2ccc(C(C)(C)C)cc2)nc(-c2ncccn2)nc1OCCO | – | 4.66% [at 35.3 µM] (inactive) |
| CCC(C)(C)OC | – | -11.2% (inactive) |
| OCCN1CCN(CCCN2c3ccccc3Sc3ccc(Cl)cc32)CC1 | 2.68 µM (active) | – |
| Nc1cccc2c1CN(C1CCC(=O)NC1=O)C2=O (centres undefined) | – | -4.25% [at 35.3 µM] (inactive) |
| Oc1cccc(O)c1O | – | 18.6% (inactive) |
| CC1(C)[C@@H](OC(=O)CCC(=O)O)CC[C@]2(C)[C@H]3C(=O)C=C4[C@@H]5C[C@@](C)(C(=O)O)CC[C@]5(C)CC[C@@]4(C)[C@]3(C)CC[C@@H]12 | – | 16.8% [at 35.3 µM] (inactive) |
| CN1C(=O)N(c2ccccc2Br)Cc2cnc(Nc3ccc4c(c3)OCC(CO)O4)nc21 (centres undefined) | 43.6 µM (active) | – |
| Clc1cc(Cl)nc(Cl)n1 | – | -1.78% (inactive) |
| Cc1cc(O)c(C)c(C)c1O | – | 3.93% [at 35.3 µM] (inactive) |
| O=c1cc(-c2ccccc2)oc2cc(O)cc(O)c12 | – | -13.6% (inactive) |
| CC/C=C1/OC(=O)c2ccccc21 | – | -9.25% (inactive) |
| O=c1c(O)c(-c2ccc(O)cc2)oc2cc(O)cc(O)c12 | inactive | – |
| CCOC(=O)C1=C(C)NC(C)=C(C(=O)OC)C1c1cccc(Cl)c1Cl (centres undefined) | – | -2.88% [at 35.3 µM] (inactive) |
| CN1C(=O)c2ccccc2C1=O | – | -11% (inactive) |
| OC[C@H]1O[C@@H](n2cnc3c(=S)nc[nH]c32)[C@H](O)[C@@H]1O | – | 2.16% [at 35.3 µM] (inactive) |

| Compound | Potency | activity change, negative = inhibition |
| --- | --- | --- |
| CCCCCC[C@@H](O)C/C=C\CCCCCCCC(=O)OCC(O)CO (some centres undefined) | – | 1.23% (inactive) |
| Nc1nc2ccc([N+](=O)[O-])cc2s1 | – | -5.4% (inactive) |
| CC(C)(O)c1ccc(CNC(=O)c2cccnc2Oc2ccc3nonc3c2)cc1 | – | 1.67% (inactive) |
| CC1(C)O[C@@H]2C[C@H]3[C@@H]4C[C@H](F)C5=CC(=O)C=C[C@]5(C)[C@H]4[C@@H](O)C[C@]3(C)[C@]2(C(=O)CO)O1 | – | -1.5% [at 35.3 µM] (inactive) |
| OC1(c2ccccc2)CCNCC1 | – | -0.269% [at 35.3 µM] (inactive) |
| CCCCCCCCCI | – | -2.27% (inactive) |
| O=C1c2ccccc2C(=O)c2c(O)c(O)cc(O)c21 | – | -5.54% (inactive) |
| CCC(=O)C1CC(C(C)C)CC=C1C (centres undefined) | – | -2.32% (inactive) |
| C[C@@H](CN(C)C)CN1c2ccccc2Sc2ccccc21 | 9.52 µM (active) | – |
| CC(C)C=O | – | 5.69% (inactive) |
| CC1CC(OC(=O)C(O)c2ccccc2)CC(C)(C)N1C (centres undefined) | – | -2.12% [at 35.3 µM] (inactive) |
| CC(=O)OCCN(CCOC(C)=O)c1ccc(N=Nc2ccc([N+](=O)[O-])cc2C#N)cc1 | 17.4 µM (active) | – |
| CCC1NC(=O)c2cc(S(N)(=O)=O)c(Cl)cc2N1 (centres undefined) | – | 10.8% [at 35.3 µM] (inactive) |
| CCCCCCNC(=O)n1cc(F)c(=O)[nH]c1=O | – | 0.122% [at 35.3 µM] (inactive) |
| c1csc(SSc2cccs2)c1 | – | -0.007% (inactive) |
| CC(C)C(O)(c1ccc(OC(F)(F)F)cc1)c1cncnc1 (centres undefined) | – | -6.4% (inactive) |
| C1C[C@@H]2[C@H]3CC[C@H](C3)[C@@H]2C1 | – | -4.78% (inactive) |

Reference: PubChem BioAssay (Tox21)
